Holding throughout (test): DAPPL (digital affinity profiling via proximity ligation, sequencing); 10 mM Tris-HCl pH 7.5, 50 mM NaCl, 1 mM DTT, 4% glycerol, room temperature, 30 min; GST-TFs on glutathione beads, 16-mer random dsDNA library, 0.1% formaldehyde crosslink after washing; high values mean tight binding
One experiment deals with T1, FEV (Homo sapiens, UniProt Q99581 1-238).
T1 sequence: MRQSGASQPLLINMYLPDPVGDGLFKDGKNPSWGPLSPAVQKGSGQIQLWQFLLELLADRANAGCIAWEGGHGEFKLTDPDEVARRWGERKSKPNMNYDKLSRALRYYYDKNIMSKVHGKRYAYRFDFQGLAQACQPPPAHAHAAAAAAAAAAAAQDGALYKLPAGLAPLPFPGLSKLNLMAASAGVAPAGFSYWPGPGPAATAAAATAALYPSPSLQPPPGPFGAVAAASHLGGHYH
The following applies: protein: recombinant; tags: N-terminal GST; dsDNA, one strand shown. The procedure, abridged: (§1)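 Binding signal is given per hexamer as its read frequency for a factor divided by its frequency in the tag-only sample. GST-fused human transcription factors were expressed in yeast, captured on glutathione beads, barcoded with DNA and pooled with that sample, then incubated with 200 nmole of a 16-mer random double-stranded DNA library in Tris/NaCl/DTT/glycerol buffer for 30 min at room temperature. The pools were then washed, crosslinked, proximity-ligated, amplified by PCR and sequenced on an Illumina NextSeq500.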

In another experiment the target is ETV5 (Homo sapiens, UniProt P41161 1-510). The following applies: protein: recombinant; tags: N-terminal GST; dsDNA, one strand shown. In a few lines: as §1
ETV5, sequence (P41161 whole entry): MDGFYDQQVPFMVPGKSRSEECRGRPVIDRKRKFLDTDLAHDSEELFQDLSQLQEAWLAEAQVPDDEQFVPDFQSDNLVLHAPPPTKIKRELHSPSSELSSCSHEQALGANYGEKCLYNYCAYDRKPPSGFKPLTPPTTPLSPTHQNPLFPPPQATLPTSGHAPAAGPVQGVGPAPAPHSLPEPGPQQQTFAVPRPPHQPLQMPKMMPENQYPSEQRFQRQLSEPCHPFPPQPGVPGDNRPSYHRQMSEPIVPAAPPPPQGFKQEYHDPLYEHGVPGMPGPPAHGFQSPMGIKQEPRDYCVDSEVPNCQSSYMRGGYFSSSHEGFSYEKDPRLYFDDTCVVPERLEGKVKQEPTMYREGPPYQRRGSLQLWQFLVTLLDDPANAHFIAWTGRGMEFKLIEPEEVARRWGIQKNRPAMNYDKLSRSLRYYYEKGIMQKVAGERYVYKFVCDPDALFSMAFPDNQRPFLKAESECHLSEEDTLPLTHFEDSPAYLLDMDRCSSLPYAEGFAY
The next experiment deals with HSF1 (Homo sapiens, UniProt Q00613 1-529). The following applies: protein: recombinant; tags: N-terminal GST; chain copies: 3; dsDNA, one strand shown. The procedure, abridged: as §1
HSF1, sequence (Q00613 whole entry): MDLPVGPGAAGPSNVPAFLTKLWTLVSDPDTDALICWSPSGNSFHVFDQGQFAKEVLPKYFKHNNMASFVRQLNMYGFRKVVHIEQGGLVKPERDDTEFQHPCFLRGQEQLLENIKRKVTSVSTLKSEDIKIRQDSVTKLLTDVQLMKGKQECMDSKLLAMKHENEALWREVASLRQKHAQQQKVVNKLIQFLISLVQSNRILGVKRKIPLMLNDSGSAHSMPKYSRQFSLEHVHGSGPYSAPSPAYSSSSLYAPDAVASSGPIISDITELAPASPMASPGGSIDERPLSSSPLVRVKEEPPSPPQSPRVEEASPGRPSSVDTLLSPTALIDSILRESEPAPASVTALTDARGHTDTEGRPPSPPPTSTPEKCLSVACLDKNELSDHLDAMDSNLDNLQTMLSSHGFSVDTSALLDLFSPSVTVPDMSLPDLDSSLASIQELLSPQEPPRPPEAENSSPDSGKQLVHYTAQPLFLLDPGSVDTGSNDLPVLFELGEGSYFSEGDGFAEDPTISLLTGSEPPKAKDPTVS
Another experiment addresses T2, SPIC (Homo sapiens, UniProt Q8N5J4 1-248).
T2 sequence: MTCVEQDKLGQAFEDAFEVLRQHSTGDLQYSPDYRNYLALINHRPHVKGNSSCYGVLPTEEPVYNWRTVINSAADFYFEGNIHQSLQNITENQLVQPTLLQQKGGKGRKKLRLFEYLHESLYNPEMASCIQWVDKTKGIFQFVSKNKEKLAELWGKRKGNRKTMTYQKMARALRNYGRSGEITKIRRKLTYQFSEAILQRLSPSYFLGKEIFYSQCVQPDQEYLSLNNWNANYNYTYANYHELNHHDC
The following applies: protein: recombinant; tags: N-terminal GST; dsDNA, one strand shown. The procedure, abridged:
as §1

The target in a further experiment is ELF4 (Homo sapiens, UniProt Q99607 1-663). The following applies: protein: recombinant; tags: N-terminal GST; dsDNA, one strand shown. The procedure, abridged: as §1
ELF4, sequence (Q99607 whole entry): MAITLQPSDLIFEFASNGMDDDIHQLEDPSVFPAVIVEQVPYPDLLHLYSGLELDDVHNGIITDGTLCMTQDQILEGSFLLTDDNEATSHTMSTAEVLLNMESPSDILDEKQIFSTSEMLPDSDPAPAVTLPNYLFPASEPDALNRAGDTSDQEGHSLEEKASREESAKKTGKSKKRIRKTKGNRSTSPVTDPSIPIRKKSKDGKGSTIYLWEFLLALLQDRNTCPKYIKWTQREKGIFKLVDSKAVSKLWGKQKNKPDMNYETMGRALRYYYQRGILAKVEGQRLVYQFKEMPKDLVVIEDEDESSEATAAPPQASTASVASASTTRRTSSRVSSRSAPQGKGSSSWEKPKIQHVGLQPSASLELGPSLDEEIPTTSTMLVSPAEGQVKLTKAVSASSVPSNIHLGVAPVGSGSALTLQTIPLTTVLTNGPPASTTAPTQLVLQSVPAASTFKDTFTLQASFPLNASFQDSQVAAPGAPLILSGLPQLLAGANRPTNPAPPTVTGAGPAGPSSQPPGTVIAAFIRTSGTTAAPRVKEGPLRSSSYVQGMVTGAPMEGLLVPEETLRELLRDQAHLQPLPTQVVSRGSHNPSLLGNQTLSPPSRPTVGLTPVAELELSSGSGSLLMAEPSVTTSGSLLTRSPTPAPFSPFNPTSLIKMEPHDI
A further experiment addresses T3, ELK4 (Homo sapiens, UniProt P28324-2 1-405).
T3 sequence: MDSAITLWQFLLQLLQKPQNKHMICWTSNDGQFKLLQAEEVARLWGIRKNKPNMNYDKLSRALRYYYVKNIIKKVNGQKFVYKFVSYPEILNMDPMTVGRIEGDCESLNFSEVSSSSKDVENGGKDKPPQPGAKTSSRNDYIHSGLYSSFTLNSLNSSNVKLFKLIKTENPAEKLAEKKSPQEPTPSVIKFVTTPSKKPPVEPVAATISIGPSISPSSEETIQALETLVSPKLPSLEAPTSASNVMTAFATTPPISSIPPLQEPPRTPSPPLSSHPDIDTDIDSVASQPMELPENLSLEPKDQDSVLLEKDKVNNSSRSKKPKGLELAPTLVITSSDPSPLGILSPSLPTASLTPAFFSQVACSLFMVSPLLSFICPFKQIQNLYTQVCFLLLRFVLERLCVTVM
To be noted: protein: recombinant; tags: N-terminal GST; dsDNA, one strand shown. The procedure, abridged:
as §1

A further experiment addresses T4, ETV2 (Homo sapiens, UniProt O00321 1-342).
T4 sequence: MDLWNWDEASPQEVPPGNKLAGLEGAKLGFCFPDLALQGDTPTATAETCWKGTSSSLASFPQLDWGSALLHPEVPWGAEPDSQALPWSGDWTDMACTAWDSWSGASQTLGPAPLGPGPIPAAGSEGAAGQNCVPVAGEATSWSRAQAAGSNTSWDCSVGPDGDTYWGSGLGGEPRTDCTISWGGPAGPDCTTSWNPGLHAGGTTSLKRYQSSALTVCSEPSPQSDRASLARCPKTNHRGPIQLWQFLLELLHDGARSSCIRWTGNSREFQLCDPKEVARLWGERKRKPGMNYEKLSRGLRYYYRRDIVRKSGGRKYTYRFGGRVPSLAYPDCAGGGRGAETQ
To be noted: protein: recombinant; tags: N-terminal GST; dsDNA, one strand shown. In a few lines: as §1

The next experiment has as its target T5, ELF3 (Homo sapiens, UniProt P78545 1-371).
T5 sequence: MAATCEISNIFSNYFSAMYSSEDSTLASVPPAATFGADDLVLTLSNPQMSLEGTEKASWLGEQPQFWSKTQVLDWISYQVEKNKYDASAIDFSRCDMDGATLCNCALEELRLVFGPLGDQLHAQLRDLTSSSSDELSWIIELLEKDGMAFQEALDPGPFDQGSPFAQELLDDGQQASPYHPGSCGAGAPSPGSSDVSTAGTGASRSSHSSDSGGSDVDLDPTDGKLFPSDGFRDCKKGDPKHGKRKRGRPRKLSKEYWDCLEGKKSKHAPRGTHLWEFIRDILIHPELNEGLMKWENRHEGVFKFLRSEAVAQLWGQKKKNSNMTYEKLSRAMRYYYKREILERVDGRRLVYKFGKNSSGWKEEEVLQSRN
To be noted: protein: recombinant; tags: N-terminal GST; dsDNA, one strand shown. The procedure, abridged:
as §1

The next experiment addresses CRX (Homo sapiens, UniProt O43186 1-299). To be noted: protein: recombinant; tags: N-terminal GST; dsDNA, one strand shown. In a few lines: as §1
A further experiment concerns the target ETV1 (Homo sapiens, UniProt P50549 1-477). The following applies: protein: recombinant; tags: N-terminal GST; dsDNA, one strand shown. The procedure, abridged:
as §1

The target of another experiment is T6, ERF (Homo sapiens, UniProt P50548 1-548).
T6 sequence: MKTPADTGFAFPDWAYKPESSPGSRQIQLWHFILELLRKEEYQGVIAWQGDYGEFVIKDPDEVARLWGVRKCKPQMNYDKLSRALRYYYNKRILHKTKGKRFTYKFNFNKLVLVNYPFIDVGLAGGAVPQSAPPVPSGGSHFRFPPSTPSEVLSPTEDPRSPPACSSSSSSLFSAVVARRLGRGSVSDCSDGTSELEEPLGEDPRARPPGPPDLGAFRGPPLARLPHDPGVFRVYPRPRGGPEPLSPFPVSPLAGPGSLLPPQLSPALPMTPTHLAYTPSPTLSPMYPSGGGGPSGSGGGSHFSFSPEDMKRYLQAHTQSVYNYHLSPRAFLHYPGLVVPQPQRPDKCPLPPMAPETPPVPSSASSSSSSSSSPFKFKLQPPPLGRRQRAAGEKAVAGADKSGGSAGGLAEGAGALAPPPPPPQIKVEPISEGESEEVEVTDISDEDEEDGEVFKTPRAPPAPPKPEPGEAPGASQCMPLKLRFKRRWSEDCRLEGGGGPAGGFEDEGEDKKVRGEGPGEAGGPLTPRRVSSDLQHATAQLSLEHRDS
The following applies: protein: recombinant; tags: N-terminal GST; dsDNA, one strand shown. In a few lines:
as §1

The next experiment concerns the target T7, ETV3L (Homo sapiens, UniProt Q6ZN32 1-361).
T7 sequence: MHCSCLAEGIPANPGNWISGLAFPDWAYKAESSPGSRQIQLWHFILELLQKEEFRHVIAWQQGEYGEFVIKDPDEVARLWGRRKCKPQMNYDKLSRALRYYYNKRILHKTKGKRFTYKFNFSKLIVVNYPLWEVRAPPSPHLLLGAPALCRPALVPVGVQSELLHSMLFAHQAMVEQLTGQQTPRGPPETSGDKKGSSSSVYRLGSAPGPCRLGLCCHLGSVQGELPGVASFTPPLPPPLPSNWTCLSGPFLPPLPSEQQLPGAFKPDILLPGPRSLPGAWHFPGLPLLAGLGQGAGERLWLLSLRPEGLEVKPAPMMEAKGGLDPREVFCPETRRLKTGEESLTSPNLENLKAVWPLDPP
To be noted: protein: recombinant; tags: N-terminal GST; dsDNA, one strand shown. In a few lines: as §1

The target in another experiment is T8, ETS2 (Homo sapiens, UniProt P15036 1-469).
T8 sequence: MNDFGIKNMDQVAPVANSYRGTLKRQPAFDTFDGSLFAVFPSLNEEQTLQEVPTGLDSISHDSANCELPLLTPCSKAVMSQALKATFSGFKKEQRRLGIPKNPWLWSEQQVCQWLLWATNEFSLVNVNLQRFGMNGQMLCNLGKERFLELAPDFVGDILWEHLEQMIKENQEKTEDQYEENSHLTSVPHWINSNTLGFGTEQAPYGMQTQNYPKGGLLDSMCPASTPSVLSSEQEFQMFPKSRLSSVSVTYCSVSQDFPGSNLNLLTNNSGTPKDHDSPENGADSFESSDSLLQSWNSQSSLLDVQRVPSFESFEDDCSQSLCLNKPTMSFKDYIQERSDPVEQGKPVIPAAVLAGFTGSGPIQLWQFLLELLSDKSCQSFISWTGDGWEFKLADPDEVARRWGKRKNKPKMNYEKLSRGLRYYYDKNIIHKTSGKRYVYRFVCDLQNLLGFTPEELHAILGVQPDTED
To be noted: protein: recombinant; tags: N-terminal GST; dsDNA, one strand shown. In a few lines: as §1

The target of another experiment is T9, SPDEF (Homo sapiens, UniProt O95238 1-335).
T9 sequence: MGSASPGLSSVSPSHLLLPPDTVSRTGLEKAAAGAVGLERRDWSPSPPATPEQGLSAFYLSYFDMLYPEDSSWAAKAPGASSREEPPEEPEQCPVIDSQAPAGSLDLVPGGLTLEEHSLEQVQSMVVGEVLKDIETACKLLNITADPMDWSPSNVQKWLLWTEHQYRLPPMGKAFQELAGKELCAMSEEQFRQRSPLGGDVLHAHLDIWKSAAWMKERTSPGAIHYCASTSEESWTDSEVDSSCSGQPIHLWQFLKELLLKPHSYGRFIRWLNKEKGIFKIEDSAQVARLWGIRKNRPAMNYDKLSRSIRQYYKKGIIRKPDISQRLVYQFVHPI
To be noted: protein: recombinant; tags: N-terminal GST; dsDNA, one strand shown. The procedure, abridged:
as §1

For a further experiment, the target named is T10, ETV7 (Homo sapiens, UniProt Q9Y603 1-341).
T10 sequence: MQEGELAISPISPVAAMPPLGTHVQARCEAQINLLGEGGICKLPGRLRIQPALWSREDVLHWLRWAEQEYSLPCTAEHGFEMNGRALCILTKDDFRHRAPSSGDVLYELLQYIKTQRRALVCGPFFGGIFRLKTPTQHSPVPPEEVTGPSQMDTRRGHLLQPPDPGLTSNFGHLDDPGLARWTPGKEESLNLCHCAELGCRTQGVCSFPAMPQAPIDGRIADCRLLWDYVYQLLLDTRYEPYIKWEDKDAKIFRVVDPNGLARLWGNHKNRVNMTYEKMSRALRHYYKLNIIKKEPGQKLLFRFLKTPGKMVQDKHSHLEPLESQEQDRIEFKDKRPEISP
To be noted: protein: recombinant; tags: N-terminal GST; dsDNA, one strand shown. The procedure, abridged:
as §1

Another experiment addresses T11, ELF5 (Homo sapiens, UniProt Q9UKW6-2 1-255).
T11 sequence: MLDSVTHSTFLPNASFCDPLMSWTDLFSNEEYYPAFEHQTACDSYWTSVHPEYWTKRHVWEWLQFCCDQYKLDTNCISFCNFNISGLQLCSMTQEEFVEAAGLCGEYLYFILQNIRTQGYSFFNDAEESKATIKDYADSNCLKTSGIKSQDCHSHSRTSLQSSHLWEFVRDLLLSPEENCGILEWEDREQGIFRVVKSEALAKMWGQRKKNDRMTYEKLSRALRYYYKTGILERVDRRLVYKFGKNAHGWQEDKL
To be noted: protein: recombinant; tags: N-terminal GST; dsDNA, one strand shown. In a few lines:
as §1

For a further experiment, the target named is T12, ETV3 (Homo sapiens, UniProt P41162-2 1-143).
T12 sequence: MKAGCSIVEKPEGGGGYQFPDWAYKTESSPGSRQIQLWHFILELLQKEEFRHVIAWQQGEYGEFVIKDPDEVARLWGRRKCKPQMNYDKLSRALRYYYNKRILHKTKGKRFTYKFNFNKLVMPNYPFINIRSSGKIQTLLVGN
To be noted: protein: recombinant; tags: N-terminal GST; dsDNA, one strand shown. In a few lines:
as §1

A further experiment addresses ETV6 (Homo sapiens, UniProt P41212 1-452). To be noted: protein: recombinant; tags: N-terminal GST; dsDNA, one strand shown. In a few lines: as §1

ETV6, sequence (P41212 whole entry): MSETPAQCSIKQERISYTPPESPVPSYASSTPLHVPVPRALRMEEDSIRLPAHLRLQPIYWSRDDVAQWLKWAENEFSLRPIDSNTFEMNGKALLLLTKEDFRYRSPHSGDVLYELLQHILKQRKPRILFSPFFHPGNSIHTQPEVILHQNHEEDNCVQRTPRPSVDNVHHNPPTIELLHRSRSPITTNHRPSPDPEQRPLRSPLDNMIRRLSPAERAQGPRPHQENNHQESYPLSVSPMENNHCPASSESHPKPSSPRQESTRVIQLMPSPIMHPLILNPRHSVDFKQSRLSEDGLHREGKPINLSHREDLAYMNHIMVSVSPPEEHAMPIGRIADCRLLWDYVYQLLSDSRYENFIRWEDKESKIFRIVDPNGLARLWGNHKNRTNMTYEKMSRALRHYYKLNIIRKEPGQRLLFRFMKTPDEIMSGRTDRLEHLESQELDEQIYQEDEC
ETV1, sequence (P50549 whole entry): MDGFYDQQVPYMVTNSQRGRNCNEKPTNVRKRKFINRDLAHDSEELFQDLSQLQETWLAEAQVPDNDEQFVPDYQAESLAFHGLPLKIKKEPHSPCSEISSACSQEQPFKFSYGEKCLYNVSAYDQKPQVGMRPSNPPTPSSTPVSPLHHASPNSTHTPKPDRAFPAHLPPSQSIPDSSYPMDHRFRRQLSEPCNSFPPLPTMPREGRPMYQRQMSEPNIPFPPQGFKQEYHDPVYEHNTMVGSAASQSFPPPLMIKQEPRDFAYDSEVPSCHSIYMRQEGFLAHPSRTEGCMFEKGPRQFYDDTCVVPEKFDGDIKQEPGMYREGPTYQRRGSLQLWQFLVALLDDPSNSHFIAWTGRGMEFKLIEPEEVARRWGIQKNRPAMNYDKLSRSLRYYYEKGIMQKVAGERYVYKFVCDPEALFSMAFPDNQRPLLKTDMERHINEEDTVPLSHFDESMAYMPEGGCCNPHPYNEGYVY
CRX, sequence (O43186 whole entry): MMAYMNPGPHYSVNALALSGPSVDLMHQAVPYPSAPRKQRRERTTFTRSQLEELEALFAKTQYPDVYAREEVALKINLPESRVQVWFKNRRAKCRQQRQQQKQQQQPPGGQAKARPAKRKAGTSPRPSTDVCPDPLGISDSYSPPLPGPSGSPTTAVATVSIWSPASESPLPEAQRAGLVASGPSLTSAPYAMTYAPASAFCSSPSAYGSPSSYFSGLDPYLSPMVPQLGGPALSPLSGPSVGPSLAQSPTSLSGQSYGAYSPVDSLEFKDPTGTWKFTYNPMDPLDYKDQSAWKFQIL

Regarding CGATTG, the binding signal in the experiment with FEV was 1.12 fold enrichment (6-mer frequency, TF over GST control); in the experiment with ETV5, 1.18 fold enrichment (6-mer frequency, TF over GST control); with HSF1 it was 1.21 fold enrichment (6-mer frequency, TF over GST control); with SPIC, 1.08 fold enrichment (6-mer frequency, TF over GST control); with ELF4, 1.28 fold enrichment (6-mer frequency, TF over GST control); in the experiment with ELK4, 1.34 fold enrichment (6-mer frequency, TF over GST control). Also, the binding signal with ETV2 was 1.08 fold enrichment (6-mer frequency, TF over GST control); with ELF3 it was 1.14 fold enrichment (6-mer frequency, TF over GST control); with CRX, 1.16 fold enrichment (6-mer frequency, TF over GST control); with ETV1, 1.16 fold enrichment (6-mer frequency, TF over GST control); with ERF it was 1.24 fold enrichment (6-mer frequency, TF over GST control); in the experiment with ETV3L, 1.17 fold enrichment (6-mer frequency, TF over GST control). In addition, the binding signal was 1.15 fold enrichment (6-mer frequency, TF over GST control) with ETS2; 1.22 fold enrichment (6-mer frequency, TF over GST control) with SPDEF; 1.18 fold enrichment (6-mer frequency, TF over GST control) with ETV7; 1.11 fold enrichment (6-mer frequency, TF over GST control) with ELF5; 1.07 fold enrichment (6-mer frequency, TF over GST control) with ETV3; 1.22 fold enrichment (6-mer frequency, TF over GST control) with ETV6.

The values above are taken from paper PMC7862700, “An all-to-all approach to the identification of sequence-specific readers for epigenetic DNA modifications on cytosine”.
